High-throughput results deposited in PubChem by several laboratories.
Mtb FBA inh – Mtb fructose-bisphosphate aldolase inhibition. P9WQA3. purified M. tuberculosis FBA, fluorescence read-out. inhibition, % at 1 µM. hit rate 2.3% among 360,000. AID 588726; in the data active means inhibition above about 27%;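 further: 0% = vehicle and 100% = reference inhibitor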
Target sequence (P9WQA3 whole entry, looked up): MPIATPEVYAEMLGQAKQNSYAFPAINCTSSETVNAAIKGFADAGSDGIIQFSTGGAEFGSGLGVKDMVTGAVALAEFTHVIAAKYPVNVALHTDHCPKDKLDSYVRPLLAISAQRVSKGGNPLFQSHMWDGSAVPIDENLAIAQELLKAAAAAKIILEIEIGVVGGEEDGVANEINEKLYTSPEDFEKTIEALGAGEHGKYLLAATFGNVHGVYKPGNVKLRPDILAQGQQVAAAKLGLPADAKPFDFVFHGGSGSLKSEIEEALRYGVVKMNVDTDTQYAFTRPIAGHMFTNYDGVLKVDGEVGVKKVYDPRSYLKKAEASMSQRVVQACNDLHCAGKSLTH
PrPC TRFRET – inhibitors of human cell surface prion protein PrPC; P04156; TR-FRET read-out; inhibition, % at 13.8 µM; hit rate 0.43% among 370,000; in the data active means inhibition above about 24%; further: 0% = median of the test wells and 100% = reference compound wells
GDH-TPI counter – inhibits GDH-TPI coupling enzymes, artifact for Mtb FBA screen; hit rate 1.2% among 360,000; GDH-TPI coupled enzyme counterscreen, NADH absorbance; inhibition, % at 4.8 µM; AID 588335; in the data active means inhibition above about 30%;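 further: 0% = DMSO wells and 100% = wells lacking the enzyme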
Vc quorum ag – quorum light induction in luxS cqsA deficient V. cholerae; hit rate 0.16% among 350,000; activation, % at 18.7 µM; V. cholerae BH1578 lux reporter, luminescence, 6 h; AID 588436; in the data active means activation mostly above about 9.7%, no sharp cut-off
SARS 3CLpro inh – SARS-CoV 3CLpro protease inhibition; P0C6X7; recombinant SARS-CoV 3CLpro, quenched FRET peptide cleavage; inhibition, % at 6 µM; hit rate 0.14% among 290,000; AID 1706; in the data active means inhibition above about 12%
* marks the source's active call; other numbers are inactive results; i = inactive; . = no result shown; + = active, no number. An excerpt weighted towards active compounds, which were near 3.9% of everything screened.

SMILES	Mtb FBA inh	PrPC TRFRET	GDH-TPI counter	Vc quorum ag	SARS 3CLpro inh
COc1ccccc1Oc1c(C)oc2c(CN3CCN(C)CC3)c(O)ccc2c1=O	.	3	.	.	3
Cc1cc(NCCCN(C)C)n2c(nc3ccccc32)c1C#N	+	-4	5	-1	-7
O=C(O)c1ccc2c(c1)C(=O)N(c1cccc3ccccc13)C2=O	11	4	0	83*	4
COc1ccc(NC(=O)CCC(=O)Nc2ccc3nc(N4CCOCC4)cc(C)c3c2)c(OC)c1	14	6	-5	0	-6
COc1ccc(S(=O)(=O)/N=C2\C=C(Nc3ccc(O)cc3)C(=O)c3ccccc32)cc1	-7	56*	8	i	6
CCN(c1ccc(C)cc1C)S(=O)(=O)c1nnc(NC(=O)c2ccco2)s1	7	14	27	-1	6
CN(C(=O)CN1C(=O)S/C(=C\c2ccccc2)C1=O)C1CCS(=O)(=O)C1 (stereo not drawn)	-3	-12	45*	0	1
O=C(N/N=C/c1ccc(OC(=O)c2ccccc2)cc1)c1cccnc1	+	-3	0	0	1
Cc1cc(Nc2ccccc2Cl)c2ccccc2n1	0	2	37*	i	.
Cc1nc(N2CCOCC2)c2c(C)c(C(=O)Nc3ccc(F)cc3Cl)sc2n1	-3	3	-7	-1	2
CCn1cc(/C=C(\NC(=O)c2ccccc2)C(=O)NCCN2CCOCC2)c2ccccc21	-4	5	48*	i	.
O=C(CN1c2cccc3cccc(c23)S1(=O)=O)Nc1ccc(F)c(F)c1F	7	3	9	0	.
N#Cc1nc(Cc2ccccc2)oc1N1CCCC1	2	1	-3	-2	0
O=C(CCNC(=O)c1ccco1)NCc1ccc(F)cc1	-1	2	-1	-6	.
Nc1nc(Nc2ccc(Cl)cc2)c(NC=O)c(=O)[nH]1	0	-1	3	-1	.
Cc1noc(/C=C/c2ccco2)c1S(=O)(=O)N1CCC(C(=O)NCc2ccco2)CC1	1	-3	34*	.	2
NC(=O)COC(=O)c1ccc(C(=O)C(=O)c2ccccc2)cc1	6	4	4	0	1
COc1ccc2cc3cc(C(=O)NCc4cccs4)oc3nc2c1	+	8	31*	i	2
COc1cc(-c2nc3ccccc3s2)ccc1O	150*	12	19	-3	-1
COc1ccc(/C=C/C(=O)NC(=S)NNC(=O)c2ccco2)cc1OC	3	-9	27	0	-3
Cc1nn(Cc2ccccc2)c(C)c1CNC(=O)[C@H](C)N=C1NS(=O)(=O)c2ccccc21	3	-1	13	i	.
CC[C@@H](CO)NC(=O)[C@@H]1C=C2c3cccc4[nH]cc(c34)C[C@H]2N(C)C1	128*	-49	-6	i	.
CC(=O)Nc1cccc(-c2nc3ccc(NC(C)=O)cc3[nH]2)c1	+	4	16	.	2
Cc1cc(/C=C(\C#N)C(=O)OCC(=O)Nc2ccc(OC(F)F)cc2)c(C)n1CC(C)C	0	0	31*	0	1
CC(=O)C1C2c3ccccc3OC1(C)N=c1s/c(=C/c3cn(C)nc3C)c(=O)n12 (stereo not drawn)	1	-17	36*	i	-3
SMILES	Mtb FBA inh	PrPC TRFRET	GDH-TPI counter	Vc quorum ag	SARS 3CLpro inh
CC1(C)Cc2c(cnn2-c2ccccc2)C(=O)/C1=N\NC(=O)c1ccccc1N	2	-4	18	0	4
N#Cc1c(N)n(CCc2ccc(F)cc2)c2nc3ccccc3nc12	151*	-5	-3	i	1
COC(=O)Cc1c(C)c2ccc(OCC(=O)N3CCOCC3)cc2oc1=O	123*	4	26	-1	-9
CCOc1ccc2nc(NC(=O)c3ccc(S(=O)(=O)N4CCOCC4)cc3)sc2c1	1	-4	9	0	0
CCN1C(=O)N/C(=C/c2cc(C)n(Cc3ccccc3)c2C)C1=O	2	-9	32*	.	4
NC(=S)N/N=C/c1ncc(C(F)(F)F)cc1Cl	2	.	46*	i	-5
CCCCN1C(=O)C(O)(CC(=O)c2ccccc2OC)c2ccccc21 (stereo not drawn)	5	-5	6	0	0
COc1ccc(CN2CCOCC2)cc1	-3	-4	14	0	4
S=c1[nH]nc(-c2ccccc2)n1CC1CCCO1 (stereo not drawn)	7	1	-1	i	-4
COc1cccc2c1[C@H](/C=C/c1ccccc1)[C@@H]([C@H](O)COC(C)=O)OC2	.	3	.	.	.
CCOc1ccc(/C=C(\C)C(=O)c2c(C)cc(C)[nH]c2=O)cc1	-3	-3	46*	i	-4
Cc1ccc(/C=N/n2c(C)n[nH]c2=S)o1	-2	-2	21	i	4
Cc1cccc(C)c1NC(=O)CSc1nc(-c2ccco2)cc(C(F)(F)F)n1	2	-1	33*	i	-5
COC(=O)c1nc2nc(-c3cccs3)cc(C(F)(F)F)n2n1	+	-9	18	i	4
COc1ccc2c(C)c(CCC(=O)NCCCN3CCCC3=O)c(=O)oc2c1C	116*	-4	22	-1	0
COc1ccccc1[C@H]1C(c2ccccc2)=NN(c2ccccc2)[C@@H]1CO	79*	.	5	0	.
CNc1cncc(-c2cnn(CC(C)C)c2)n1	+	-7	20	i	.
COc1ccccc1CN(C)C[C@@H]1OCc2cnnn2CCCC(=O)N([C@@H](C)CO)C[C@H]1C	1	4	-18	i	.
N#Cc1nc(-c2ccc(OCc3ccccc3Cl)cc2)oc1NCCCn1ccnc1	.	.	.	.	-3
CC(=O)Nc1ccc(C=NNc2ccc(S(=O)(=O)Nc3ccccc3C(=O)O)cc2[N+](=O)[O-])cc1	-2	-32	48*	i	.
CCN(CC)CCN(Cc1cc2cc3c(cc2[nH]c1=O)OCCO3)C(=S)NCCOC	23	4	25	-6	.
CNC(=O)c1ccccc1NC(=O)C1CC(=O)N(C(C)C)C1 (stereo not drawn)	2	5	-7	0	1
Cc1cc(OCC(=O)Nc2ccc(Br)cc2)cc2c1C(=O)CC(C)(C)O2	1	-1	-4	i	4
CCCCOc1ccc(NC(=O)c2cnc(C)cn2)cc1	4	0	6	17*	-1
CCc1cccc(NC(=O)CNC(=O)N2CC(=O)Nc3ccccc32)c1	0	3	5	-3	-5
SMILES	Mtb FBA inh	PrPC TRFRET	GDH-TPI counter	Vc quorum ag	SARS 3CLpro inh
NS(=O)(=O)c1ccc(CCNC(=O)c2cc(-c3ccc(Br)cc3)nc3ccccc23)cc1	6	2	7	i	7
CCN(CC)c1ccc(/C=N/Nc2nc3ccccc3[nH]2)cc1	18	37*	20	-6	0
CN(C)/C(CN1CCN(C=O)CC1)=C1\N=C(c2ccccc2)OC1=O	2	-9	36*	0	1
Cc1oc2c(CN3CCCC3)c(O)ccc2c(=O)c1-c1ccccc1	118*	.	11	0	0
Cc1ccc(Cn2c(=N)c(C#N)cc3c(=O)n4cccc(C)c4nc32)cc1	.	.	.	.	1
CCOC(=O)c1c(N)n(CCCOC(=O)c2ccco2)c2nc3ccccc3nc12	+	-8	9	i	-6
O=C(NCc1ccc(Cl)cc1Cl)C1CC(=O)N(Cc2ccccc2)C1 (stereo not drawn)	0	15	-1	i	2
CCOC(=O)c1nc2sc3c(c2c(=O)[nH]1)CCCC3	181*	-1	22	i	6
